Measured values reported in PubChem BioAssay AID720597 (Broad Institute, 2013).
Potency and affinity values are given separately. Activity calls are given as the source filed them.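 How the source made its calls: active means fitted half-maximal dose no more than twice the top valid tested dose, for compounds that lower signal; inconclusive means fit invalid, or curve flat with activity between -70 and -30; inactive means potency past limit, curve flat within ±30, or signal increasing.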

The compounds below were run against NAD-dependent protein deacylase sirtuin-5, mitochondrial (Homo sapiens) (UniProt Q9NXA8) (assay: SIRT5 deacylase inhibitors, dose response, biochemical, fluorescence imaging, cherry-pick, set 6 (AID 720597;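 further: lower AMC signal can also come from blocking the trypsin step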)). Details: Purified SirT5, succinyl-peptide-AMC/trypsin fluorescence; series mostly up to 15 µM.
Chain of NAD-dependent protein deacylase sirtuin-5, mitochondrial (Homo sapiens) (Q9NXA8 whole entry, looked up): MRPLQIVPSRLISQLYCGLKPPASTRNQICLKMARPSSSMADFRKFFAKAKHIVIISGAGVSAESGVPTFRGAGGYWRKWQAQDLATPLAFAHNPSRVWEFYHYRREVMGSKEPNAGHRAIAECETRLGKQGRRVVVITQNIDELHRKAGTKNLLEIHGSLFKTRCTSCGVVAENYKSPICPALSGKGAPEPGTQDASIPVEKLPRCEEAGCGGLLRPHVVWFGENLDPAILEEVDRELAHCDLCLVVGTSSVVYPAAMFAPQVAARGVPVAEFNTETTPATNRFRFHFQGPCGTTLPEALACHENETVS

outcome, inactive:
Cc1ccc(S(=O)(=O)N(C)C[C@@H]2OCCCC[C@@H](C)Oc3ccc(NS(=O)(=O)c4ccccc4)cc3C(=O)N([C@@H](C)CO)C[C@@H]2C)cc1, C[C@H]1CN([C@@H](C)CO)C(=O)c2cc(NC(=O)CCC(F)(F)F)ccc2O[C@H]1CN(C)Cc1ccc(C(F)(F)F)cc1, C[C@@H]1CN([C@@H](C)CO)C(=O)c2cc(NS(=O)(=O)c3ccc(Cl)cc3)ccc2O[C@@H](C)CCCCO[C@@H]1CN(C)C(=O)Nc1ccc(C(F)(F)F)cc1, C[C@H]1CN([C@@H](C)CO)C(=O)c2cc(NC(=O)Cc3ccccc3)ccc2O[C@H]1CN(C)Cc1ccc(Oc2ccccc2)cc1, C[C@H]1CN([C@@H](C)CO)S(=O)(=O)c2ccc(C3=CCCCC3)cc2O[C@@H]1CN(C)S(=O)(=O)c1ccc(F)cc1, Cc1ccc(S(=O)(=O)N(C)C[C@H]2OCCCC[C@H](C)Oc3ccc(NS(=O)(=O)c4ccc(Cl)cc4)cc3C(=O)N([C@H](C)CO)C[C@H]2C)cc1, O=C(Nc1cc(F)ccc1F)N1CC(=O)N2[C@H](C1)[C@@H](c1ccc(C#CC3CCCCC3)cc1)[C@@H]2CO, C[C@@H]1CN([C@H](C)CO)S(=O)(=O)c2ccc(C3=CCCCC3)cc2O[C@H]1CN(C)S(=O)(=O)c1ccc(F)cc1, C[C@H]1CN([C@@H](C)CO)S(=O)(=O)c2ccc(/C=C/c3ccccc3)cc2O[C@@H]1CN(C)C(=O)NC1CCCC1, COc1ccc(NC(=O)N(C)C[C@H]2Oc3cc(C#CCC(C)C)ccc3S(=O)(=O)N([C@@H](C)CO)C[C@H]2C)cc1, C[C@H]1CN([C@@H](C)CO)S(=O)(=O)c2ccc(/C=C/c3ccccc3)cc2O[C@@H]1CN(C)C(=O)Nc1ccc(F)cc1, C[C@H]1CN([C@@H](C)CO)S(=O)(=O)c2ccc(C#Cc3cccc(F)c3)cc2O[C@H]1CN(C)S(=O)(=O)c1ccccc1F, O=C(NCC[C@@H]1CC[C@@H](NS(=O)(=O)c2ccc(Cl)cc2)[C@H](CO)O1)c1ccccc1F, O=C(C[C@@H]1CC[C@@H](NC(=O)Nc2cccc(F)c2)[C@H](CO)O1)NCC1CC1, C[C@@H]1CN([C@@H](C)CO)C(=O)c2cc(NS(=O)(=O)c3ccc(F)cc3)ccc2O[C@@H](C)CCCCO[C@@H]1CN(C)S(=O)(=O)c1ccc(Cl)cc1, Cc1ccc(S(=O)(=O)Nc2ccc3c(c2)C(=O)N([C@@H](C)CO)C[C@H](C)[C@H](CN(C)Cc2ccc(C(F)(F)F)cc2)OCCCC[C@@H](C)O3)cc1, COc1ccc(S(=O)(=O)Nc2ccc3c(c2)C(=O)N([C@@H](C)CO)C[C@H](C)[C@@H](CN(C)Cc2ccc(Oc4ccccc4)cc2)O3)cc1, C[C@@H]1CN([C@H](C)CO)C(=O)c2cc(NC(=O)Cc3ccccc3)ccc2O[C@@H]1CN(C)Cc1ccc(Oc2ccccc2)cc1, C[C@@H]1CN([C@H](C)CO)C(=O)Cc2cc(NC(=O)Nc3ccc(F)cc3)ccc2O[C@@H]1CN(C)Cc1ccc2c(c1)OCO2, C[C@@H]1CN([C@@H](C)CO)S(=O)(=O)c2ccc(C#CC3CC3)cc2O[C@@H]1CN(C)Cc1ccccc1F, C[C@@H]1CN([C@H](C)CO)S(=O)(=O)c2ccc(C#Cc3ccc(F)cc3)cc2O[C@H]1CN(C)S(=O)(=O)c1ccc(F)cc1, C[C@H]1CN([C@@H](C)CO)C(=O)c2cccc(NC(=O)CCCCCC(=O)Nc3ccccc3N)c2O[C@@H]1CN(C)Cc1ccc(-c2ccccc2)cc1, COc1ccc(S(=O)(=O)N(C)C[C@H]2Oc3cc(C#CC4CC4)ccc3S(=O)(=O)N([C@@H](C)CO)C[C@@H]2C)cc1, Cc1noc(C)c1S(=O)(=O)Nc1ccc2c(c1)C(=O)N([C@@H](C)CO)C[C@@H](C)[C@H](CN(C)Cc1ccc(Cl)c(Cl)c1)OCCCC[C@@H](C)O2, COc1ccc(S(=O)(=O)Nc2ccc3c(c2)C(=O)N([C@@H](C)CO)C[C@H](C)[C@@H](CN(C)S(=O)(=O)c2ccccc2)OCCCC[C@@H](C)O3)cc1, CCC(=O)N1CC2(C1)[C@H](c1ccccc1)[C@H](CO)N2Cc1ccccc1OC, COc1ccc(NC(=O)N(C)C[C@H]2Oc3ccc(NS(=O)(=O)c4ccc(F)cc4)cc3C(=O)N([C@H](C)CO)C[C@H]2C)cc1, COc1ccc(NC(=O)Nc2ccc3c(c2)C(=O)N([C@H](C)CO)C[C@@H](C)[C@@H](CN(C)Cc2ccccc2)OCCCC[C@H](C)O3)cc1, CC(C)CC#Cc1ccc2c(c1)O[C@H](CN(C)C(=O)CC1CC1)[C@@H](C)CN([C@@H](C)CO)S2(=O)=O, CN(C)c1ccc2c(c1)[C@H]1C[C@H](CC(=O)NCc3ccc(Oc4ccccc4)cc3)O[C@H](CO)[C@H]1O2, C[C@H]1CN([C@@H](C)CO)C(=O)c2cccc(NS(=O)(=O)c3cn(C)cn3)c2O[C@H]1CN(C)Cc1ccc(Oc2ccccc2)cc1, Cc1noc(C)c1NC(=O)Nc1ccc2c(c1)C(=O)N([C@H](C)CO)C[C@@H](C)[C@@H](CN(C)Cc1ccc(C(=O)Nc3ccccc3N)cc1)O2, C[C@@H]1CN([C@@H](C)CO)S(=O)(=O)c2ccc(C#CC(C)(C)O)cc2O[C@@H]1CN(C)Cc1ccc(-c2ccccc2)cc1, C/C=C/c1ccc2c(c1)O[C@H](CN(C)Cc1cccc(F)c1)[C@H](C)CN([C@@H](C)CO)S2(=O)=O, COc1cccc(NC(=O)N2CC(=O)N3[C@H](CO)[C@@H](c4ccc(C#CCC5CCCC5)cc4)[C@H]3C2)c1, C[C@@H]1CN([C@@H](C)CO)S(=O)(=O)c2ccc(C#Cc3ccc(F)cc3)cc2O[C@H]1CN(C)C(=O)NC1CCCCC1, C[C@@H]1CN([C@@H](C)CO)C(=O)c2cc(NS(=O)(=O)c3ccccc3)ccc2O[C@@H](C)CCCCO[C@@H]1CN(C)S(=O)(=O)c1ccc(F)cc1, C[C@H](CO)N1C[C@H](C)[C@@H](CN(C)CC2CCCCC2)Oc2c(NC(=O)CCCCCC(=O)Nc3ccccc3N)cccc2C1=O, CC(C)C#Cc1cnc2c(c1)C(=O)N([C@H](C)CO)C[C@H](C)[C@@H](CN(C)C(=O)CN1CCOCC1)O2
